These results are taken from PubChem BioAssay (Tox21).

Values joined by “and” are separate entries in the source; they are usually repeats but may differ in a detail not shown here. Identical values can stand only once. Inconclusive results are not listed. More than one record can exist for a structure, and the calls need not agree. Active and inactive are the calls of the source. Unless noted, the call rests on the fitted dose curve; in most records, active means well fitted curve in the direction sought with a large enough effect in the repeat runs; inconclusive means weak or mixed curves; inactive means no such curve, though single readings can be large; an effect the other way counts as inactive or inconclusive.

Assay [1] is described as follows: qHTS assay for small molecule agonists of the p53 signaling pathway (AID 651631; calls by dose curve; further: nearly all actives have a fitted effect of over 15% in size). A digest of the protocol: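 Agonist mode screen using a stably integrated beta-lactamase gene under p53 response elements in HCT-116 cells. Compound exposure lasts 16 h at 37 °C; fluorescence intensity is measured following 2 h FRET substrate loading.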
Assay [2] in a line: qHTS assay for small molecule agonists of the p53 signaling pathway - cell viability (AID 651633; calls by dose curve;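 further: p53RE-bla HCT reporter cells with a stable beta-lactamase p53 reporter; series mostly up to about 83 µM; nearly all actives have a fitted effect of over 30% in size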). A digest of the protocol: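 p53RE-bla cells were treated with compound for 16 hours at 37 C. Cytotoxicity was then measured as CellTiter-Glo luminescence after 30 min at room temperature.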
Assay [3] is described as follows: qHTS assay for small molecules that induce genotoxicity in human embryonic kidney cells expressing luciferase-tagged ATAD5 - cell viability (AID 651634; calls by dose curve; further: nearly all actives have a fitted effect of over 25% in size). In short, it runs like this:
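Fluorescence from CellTiter-Fluor, reporting protease activity within live cells, served as the viability read-out. HEK293T cells carrying luciferase-tagged ATAD5 had been treated with compound for 15.5 hr at 37C.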

Assay [4] in a line: qHTS assay for small molecule disruptors of the mitochondrial membrane potential (AID 720635). A digest of the protocol: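 HepG2 cells exposed to compound 1 hr at 37C, then Mito-MPS dye 30 min. Ratio read of aggregate (540/590 nm) versus monomer (490/535 nm) fluorescence.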
Assay [5] is described as follows: qHTS assay to test for compound auto fluorescence at 590 nm (red) in HepG2 cells (AID 720674). In short, it runs like this: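 HepG2 cells, 2,000 per well in MEM with 10% FBS, attached overnight at 37 C, then got 23 nL compound or DMSO. After 1 hr at 37 C, 5% CO2, red fluorescence was read at 540/590 nm against Rose Bengal sodium as reference.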
Assay [6] can be described thus: qHTS assay to test for compound auto fluorescence at 535 nm (green) in HepG2 cells (AID 720675).
Assay [7] is described as follows: qHTS assay to test for compound auto fluorescence at 460 nm (blue) in HEK293 cells (AID 720678). A digest of the protocol: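 Blue-channel (Ex/Em 405/460 nm) intensity measured in HEK293 cultures after overnight compound exposure at 37C; signal expressed relative to triamterene. Cells plated 2,000 per well in 10% dialyzed FBS medium and allowed 4-5 hr to attach.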

Assay [8] is described as follows: qHTS assay to test for compound auto fluorescence at 590 nm (red) in HEK293 cells (AID 720679). In short, it runs like this: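 Red-channel autofluorescence (Ex/Em 540/590 nm; Rose Bengal sodium reference) was measured after overnight 37C, 5% CO2 exposure of attached HEK293 cells, 2,000 per well in medium with 10% dialyzed FBS.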
The nature of assay [9]: qHTS assay to test for compound auto fluorescence at 535 nm (green) in HEK293 cells (AID 720680).
Assay [10] can be described thus: qHTS assay to test for compound auto fluorescence at 460 nm (blue) in HEK293 cell free culture (AID 720681). A digest of the protocol: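 Compounds were added to cell-free DMEM with 10% FBS and fluorescence read directly. The blue channel used 405 nm excitation and 460 nm emission, with triamterene as the reference fluorophore.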
A short description of assay [11]: qHTS assay to test for compound auto fluorescence at 535 nm (green) in HEK293 cell free culture (AID 720682). A digest of the protocol: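 No cells present: wells hold DMEM supplemented with 10% FBS, into which compound or vehicle is pinned. Green emission is then recorded (485 nm excitation, 535 nm emission) and scaled to fluorescein.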
The nature of assay [12]: qHTS assay to test for compound auto fluorescence at 590 nm (red) in HEK293 cell free culture (AID 720683). In short, it runs like this: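 Cell-free wells of DMEM with 10% FBS received compound, and intrinsic fluorescence was read at excitation/emission 540/590 nm. Values expressed as equivalence to Rose Bengal sodium.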
A short description of assay [13]: qHTS assay to test for compound auto fluorescence at 590 nm (red) in HepG2 cell free culture (AID 720684). In short, it runs like this:
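Compound was pinned into wells holding MEM with 10% FBS and no cells, and red fluorescence was read at Ex/Em 540/590 nm. Signal is expressed as auto fluorescence equivalency relative to Rose Bengal sodium.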

Assay [14] is described as follows: qHTS assay to test for compound auto fluorescence at 460 nm (blue) in HepG2 cell free culture (AID 720685). In short, it runs like this: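 Compound (23 nL) or DMSO pinned into cell-free MEM with 10% FBS; blue fluorescence read at 405/460 nm excitation/emission, expressed as auto-fluorescence equivalency to triamterene.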
A short description of assay [15]: qHTS assay to test for compound auto fluorescence at 535 nm (green) in HepG2 cell free culture (AID 720686).
Assay [16] is described as follows: qHTS assay to test for compound auto fluorescence at 460 nm (blue) in HepG2 cells (AID 720687). In short, it runs like this: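 HepG2 cells in MEM with 10% FBS, attached overnight at 37 C, were exposed to compound or DMSO for 1 hr at 37 C, 5% CO2. Blue fluorescence was read at 405/460 nm, with triamterene as reference fluorophore.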
Assay [17] can be described thus: qHTS assay for small molecule disruptors of the mitochondrial membrane potential - cell viability (AID 720634; calls by dose curve; further: nearly all actives have a fitted effect of over 20% in size; further: potency means the concentration at half of the fitted maximal effect). In short, it runs like this: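 Cells: HepG2, 2,000/well, attached overnight. Compound 1 hr, 37 C/5% CO2. +m-MPI dye, +CellTiter-Glo 30 min RT. Readout: luminescence (ATP).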
Assay [18] has as its target Glucocorticoid receptor (Homo sapiens) (UniProt P04150). In words: qHTS assay to identify small molecule antagonists of the glucocorticoid receptor (GR) signaling pathway (AID 720692; active means well fitted inhibition curve with a large enough effect in the signal ratio in the repeat runs, not every such curve was filed as active; the % refers to the signal ratio). A digest of the protocol:
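HeLa GR-bla cells; cmpd + dex 5 nM final, 18 h 37 C; LiveBLAzer B/G FRET substrate 2 h RT; fluorescence intensity read. Antagonist mode, qHTS.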

Assay [19] can be described thus: qHTS assay for small molecules that induce genotoxicity in human embryonic kidney cells expressing luciferase-tagged ATAD5 (AID 651632). Further: nearly all actives have a fitted effect of over 15% in size. In short, it runs like this:
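ATAD5-luc HEK293T, 2,000 cells/well; cpd or DMSO pin-transferred; 16 hr, 37C/5% CO2; Amplite 30 min RT; luminescence.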

Assay [20] deals with Glucocorticoid receptor (Homo sapiens) (UniProt P04150). In words: qHTS assay to identify small molecule agonists of the glucocorticoid receptor (GR) signaling pathway (AID 720691; active means well fitted activation curve with a large enough effect in the signal ratio in the repeat runs, not every such curve was filed as active; the % refers to the signal ratio). In short, it runs like this: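 Fluorescence intensity from LiveBLAzer B/G FRET substrate (2 h, room temperature) reports beta-lactamase expression driven by the glucocorticoid response element in GR-bla HeLa cells after 18 h compound exposure at 37 C.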
Chain of Glucocorticoid receptor (Homo sapiens) (P04150 whole entry, looked up): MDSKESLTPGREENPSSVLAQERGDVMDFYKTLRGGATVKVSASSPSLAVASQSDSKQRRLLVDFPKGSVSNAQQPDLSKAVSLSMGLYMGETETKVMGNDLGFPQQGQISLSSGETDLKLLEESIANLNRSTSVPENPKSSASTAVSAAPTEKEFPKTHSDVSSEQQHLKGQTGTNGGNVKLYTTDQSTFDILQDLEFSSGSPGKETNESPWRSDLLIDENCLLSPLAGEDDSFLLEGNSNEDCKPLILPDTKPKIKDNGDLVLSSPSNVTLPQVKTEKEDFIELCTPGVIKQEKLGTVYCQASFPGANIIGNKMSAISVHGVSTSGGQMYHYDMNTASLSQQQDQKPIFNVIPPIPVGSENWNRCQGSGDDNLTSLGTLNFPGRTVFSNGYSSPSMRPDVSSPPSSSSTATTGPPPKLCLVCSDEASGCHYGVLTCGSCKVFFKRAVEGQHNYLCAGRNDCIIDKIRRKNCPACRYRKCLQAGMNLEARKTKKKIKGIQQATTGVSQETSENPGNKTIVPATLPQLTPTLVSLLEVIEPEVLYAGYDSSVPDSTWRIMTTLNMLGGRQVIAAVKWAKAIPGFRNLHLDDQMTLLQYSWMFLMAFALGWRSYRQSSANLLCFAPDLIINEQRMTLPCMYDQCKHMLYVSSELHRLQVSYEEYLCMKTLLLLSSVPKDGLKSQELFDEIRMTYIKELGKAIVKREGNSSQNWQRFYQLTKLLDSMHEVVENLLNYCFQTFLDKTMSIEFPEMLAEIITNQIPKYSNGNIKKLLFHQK

Turning to `OC[C@@H](O)[C@@H](O)[C@H](O)[C@H](O)CO`, the Potency entry in [1], in assay [2], in assay [3] and in [4] was “inactive” throughout. Also, the outcome in assay [5], in [6], in assay [7], in [8], in [9] and in [10] was inactive. Besides, the compound was called inactive in assay [11], in [12], in assay [13], in assay [14], in assay [15] and in [16].

Turning to `CCCCCCCC(=O)OCC(O)CO` (centres undefined), the Potency result in assay [1], in assay [2], in assay [3], in assay [17], in assay [4] and in assay [18] was “inactive” each time. For the same compound, the outcome in assay [5], in [6], in assay [7], in assay [8], in [9] and in assay [10] was inactive. Also, the compound was classed as inactive in assay [11], in [12], in assay [13], in [14], in assay [15] and in [16].

With `CCCCOCCOCCSC#N`, the Potency entry in assay [1], in assay [2], in assay [3], in assay [4] and in assay [18] was “inactive” in each case. Besides, the compound was classed as inactive in assay [5], in assay [6], in assay [7], in assay [8], in assay [9] and in assay [10]. Also, the outcome in assay [11], in assay [12], in [13], in assay [14], in assay [15] and in assay [16] was inactive.

Turning to `CC(C)(C)NCC(O)c1ccc(O)c(CO)c1` (centres undefined), the Potency result in [1], in assay [19], in assay [2], in assay [4], in assay [20] and in assay [18] was “inactive” in each case. Moreover, the result in assay [5], in assay [6], in [7], in [8], in assay [9] and in assay [10] was inactive. Besides, the compound was called inactive in [11], in assay [12], in [13], in [14], in assay [15] and in assay [16].

For the compound `CC(C)CC(C)CC(O)CC(C)C` (centres undefined), the Potency entry in [1], in [2], in assay [3], in [17] and in [4] was “inactive” in each case. Moreover, the call in [5], in assay [6], in assay [7], in [8], in [9] and in assay [10] was inactive. In addition, the compound was classed as inactive in assay [11], in [12], in assay [13], in [14], in [15] and in [16].

As for `NC(=O)c1ccc([N+](=O)[O-])cc1Cl`, the Potency entry in assay [1], in assay [19], in assay [2], in [3], in assay [4] and in [18] was “inactive” each time. For the same compound, the compound was called inactive in assay [5], in assay [6], in assay [7], in assay [8], in assay [9] and in [10]. In addition, the call in [11], in [12], in assay [13], in [14], in assay [15] and in assay [16] was inactive.

For the compound `C#C[C@]1(O)CC[C@H]2[C@@H]3CCC4=CC(=O)CC[C@@H]4[C@H]3CC[C@@]21CC`, the Potency result in assay [1], in assay [2], in assay [3] and in [4] was “inactive” throughout. The Potency entry in assay [17] is “inactive and 48.6 µM (active)”. Also, the result in assay [5], in assay [6], in [7], in [8], in assay [9] and in assay [10] was inactive. In addition, the compound was called inactive in assay [11], in assay [12], in assay [13], in [14], in [15] and in [16].

Take `CC(O)COc1ccccc1` (centres undefined): the Potency entry in assay [1], in assay [2], in assay [3], in [4], in assay [20] and in assay [18] was “inactive” each time. Besides, the call in assay [5], in assay [6], in assay [7], in [8], in assay [9] and in assay [10] was inactive. The compound was called inactive in [11], in [12], in [13], in [14], in [15] and in assay [16].
